Screening results as filed in PubChem.
This is a sample that favours compounds with a hit; in the whole collection about 1.8% have one here.
PI4K2A inh: qHTS for small molecular inhibitors of PI4K2A | hit rate 0.13% among 420,000 | activity change, negative = inhibition, % at 76.9 µM | Phosphatidylinositol 4-kinase type 2-alpha (Homo sapiens), Q9BTU6 | purified PI4K2A, ADP-Glo luminescence, 1 h; active compounds read low; in the data active = activity change below about -50%; inconclusive = mostly about -30% to -49%
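PI4K2A activity was measured by ADP-Glo luminescence: enzyme (4 ug/mL stock) and phosphatidylinositol (1.2 mM stock) in Tris pH 7.5/MgCl2/EGTA/Triton X-100 buffer were reacted with ATP (300 microM stock) for one hour at ambient temperature.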
PI5P4K alpha inh: qHTS for Inhibitors of phosphatidylinositol 5-phosphate 4-kinase (PI5P4K); AID 652105, 2013; PI5P4Kalpha enzyme, ADP-Glo luminescence, 60 min; active compounds read low; max response, %; hit rate 1.2% among 330,000; Phosphatidylinositol 5-phosphate 4-kinase type-2 alpha (Homo sapiens), P48426; active = max response of -50% or lower; inconclusive = between -30% and -50%; inactive = -30% or higher; note: value at the top dose of about 77 µM
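Single end-point luminescence (ADP-Glo) quantified ADP from PI5P4Kalpha turnover; ATP 5 microM final, 1 h at RT, 0.1% CHAPS and 0.28 mM EGTA in HEPES pH 7.4.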
Six1-Eya2 blk: qHTS Assay for Inhibitors of the Six1/Eya2 Interaction; AlphaScreen GST-Six1/His-Eya2 binding, biochemical; active compounds read low; activity change, % (no concentration beside the values); AID 651725, 2012; hit rate 0.56% among 360,000
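AlphaScreen with GST-Six1 and His-Eya2 (5X mix: 250 nM and 500 nM), glutathione donor and nickel acceptor beads; buffer 50 mM Tris pH 8.0, 300 mM NaCl, 1 mM TCEP; 1 h at 37 C in the dark.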
Akt phos inh: HTS Assay for Inhibitors of Akt Phophorylation: Primary Screen. AID 651550, 2012. Neuro2A IGF-stimulated pAkt S473 HTRF, 20 min; active compounds read low. hit rate 0.32% among 360,000. activity change, % for hits at 50 µM; in the data active = activity change below about -80%; inconclusive = mostly about -51% to -80%
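Neuro2A cells (4,500/well, DMEM with 0.5% FBS) were treated with compound at a single 50 µM final concentration, stimulated with 6 nM IGF for 20 min at 37 °C, and lysed. Phospho-Akt Ser473 was read by HTRF as 665/615 ratio ×10^4.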
CtBP-E1A inh: qHTS Assay for Inhibitors of the CtBP/E1A Interaction. CtBP / adenovirus E1A interaction (AlphaScreen). AlphaScreen GST-E1A/His-CtBP binding, 1536-well; active compounds read low. activity change, % (no concentration beside the values). hit rate 0.49% among 340,000
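GST-E1A and His-tagged CtBP (125 nM each as 5X stock) were preincubated with pin-transferred compound for 2 h at 37 °C in the dark, then glutathione donor and nickel acceptor beads were added for 1 h before AlphaScreen reading.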
ADP-Glo interf: qHTS for Inhibitors of PI5P4K: ADP-Glo counter assay; shares compounds with PI5P4K alpha inh; ADP-Glo detection counter-screen, luciferase luminescence, no enzyme; Potency, µM (doses to about 76.9 µM), usual class: inhibitors; 1,100 tested, under 10 active; active = well fitted curve in the direction sought with a large enough effect; inconclusive = small, poorly fitted or top-dose-only effect, or another doubt; inactive = no such curve, though single readings can be large or run the other way
A number is an active result; 0 = inactive; ? = inconclusive; - = not tested or not shown. Cut-off read from the data, not from the text of the source, unless noted: active = activity change below about -65%; inconclusive = mostly about -30% to -63%; inactive = weaker than that.

SMILES	PI4K2A inh	PI5P4K alpha inh	Six1-Eya2 blk	Akt phos inh	CtBP-E1A inh	ADP-Glo interf
O=C(COc1ccc2ccccc2c1)Nc1cccc(C(=O)Nc2ccccc2C(=O)O)c1	0	-74	0	0	0	0
COc1ccc(NC(=O)CSc2nc(-c3ccco3)nc3cc(=O)[nH]n23)cc1Cl	0	-56.0	0	0	0	0
COc1ccc(C(=O)N2CCC2(C)C(=O)O)cc1F (stereo unspecified)	0	?	0	-	0	0
O=C(NCC(c1cccs1)N1CCOCC1)c1cc2ccccc2oc1=O (stereo unspecified)	0	0	0	0	0	-
CCc1nnc(SCC(=O)N2CCCc3ccccc32)nc1CC	0	0	0	0	0	-
Cc1cc2oc(C(=O)Nc3ccc(S(=O)(=O)Nc4nccs4)cc3)cc(=O)c2cc1Cl	0	-52.1	0	0	0	0
O=C(NNC(=O)C1CC1)c1ccccc1[N+](=O)[O-]	0	0	0	0	0	-
O=C(COC(=O)C1CC1)Nc1ncc(Cl)cc1Cl	0	0	0	0	0	-
O=C(CN1CCOc2ccccc21)NCc1ccco1	0	0	0	0	0	-
O=C(COc1ccc(Br)cc1)Nc1ccc(C(=O)Nc2ccccc2C(=O)O)cc1	0	-58	0	0	0	0
Cc1nc(SCC(N)=O)c([N+](=O)[O-])[nH]1	0	0	0	0	0	-
COc1cccc(N2CCN(CC(=O)NC(=O)NCc3ccco3)CC2)c1	0	-71	0	0	0	0
CCCCCNC(=O)C(c1ccncc1)n1c(=O)c(-c2ccco2)nc2ccccc21 (stereo unspecified)	0	?	0	0	0	-
Cc1ccc(C)c(C2=NNC(=NCc3ccccc3)SC2)c1	0	-65.5	0	0	0	0
CN(C(=O)c1ccc(Br)o1)C1CCS(=O)(=O)C1 (stereo unspecified)	0	?	0	0	0	0
O=C(CSc1nc2scc(-c3ccco3)c2c(=O)n1-c1ccccc1)N1CCOCC1	0	-	0	0	0	-
Nc1ccc(C(=O)Nc2ccccc2C(=O)O)cc1	0	0	0	0	?	-
C=CCn1c(Cc2ccccc2)n[nH]c1=S	0	0	0	0	0	-
CCOC(=O)C1CCCN(C(=O)c2ccc(F)c(C)c2)CC1 (stereo unspecified)	0	?	0	0	0	0
Cn1c(=O)c2c(ncn2CCO)n(C)c1=O	0	0	0	0	0	-
COc1cccc2cc(C(C)N(CCCN3CCOCC3)C(=O)Nc3ccccc3)oc12 (stereo unspecified)	0	0	0	0	0	0
O=C(Nc1ccccc1O)c1ccc(NC(=O)C2CC2)cc1	0	0	0	0	0	-
CCCNC(=O)CSc1nnc(-c2ccco2)n1C	0	-51.3	0	0	0	0
CCCn1c(-c2ccc(S(=O)(=O)N3CCOCC3)cc2)csc1=Nc1ccc(OCC)cc1	0	-	-	-	-	-
Cc1cccc(Nc2nc(NCc3ccco3)c3ccccc3n2)c1	0	-	0	0	?	0
SMILES	PI4K2A inh	PI5P4K alpha inh	Six1-Eya2 blk	Akt phos inh	CtBP-E1A inh	ADP-Glo interf
COc1ccccc1CNC(=O)c1ccoc1C	0	-	0	-	0	-
O=C1C2C3C=CC(CC3)C2C(=O)N1c1ccc(F)cc1 (stereo unspecified)	0	0	0	0	0	-
CCc1ccc(CNC(=O)Cc2ccc(NC(=O)C3=C(C)OCCS3)cc2)cc1	0	-63	0	0	0	0
O=C(CN1CCCCC1)Nc1nnc(-c2ccc([N+](=O)[O-])cc2)s1	0	-70	0	0	0	0
CCS(=O)(=O)Nc1ccc(-c2nc3cccnc3s2)cc1	0	-59.5	0	0	?	0
O=C(OCC(=O)c1c[nH]c2ccccc12)c1cccc(S(=O)(=O)N2CCCCCC2)c1	0	0	0	0	0	-
O=C(NCCCN1CCOCC1)c1sc2cc([N+](=O)[O-])ccc2c1Cl	0	-67.7	0	0	0	0
Cc1ccc(-n2c(O)c(C=Nc3ccccc3-c3n[nH]c(=S)[nH]c3=O)c3ccccc3c2=O)c(C)c1	0	0	0	0	0	-
CCOc1ccc(OCC)c(-c2c(=O)n(OCc3ccccc3C(=O)OC)c3ccccc3[n+]2[O-])c1	0	-	0	-	0	-
COc1cc(OC)nc(Nc2nc(C(N)c3ccccc3)cs2)n1 (stereo unspecified)	0	0	?	0	?	-
C1CCN2C[C@@H]3C[C@@H](CN4CCCC[C@@H]34)[C@H]2C1	0	0	0	0	0	-
O=C(COC(=O)C1CC2C=CC1C2)NCc1ccco1 (stereo unspecified)	0	-74.1	?	-	0	0
Nc1nc(N)c2c(ccc3c2ccn3Cc2cccc([N+](=O)[O-])c2)n1	0	-61.5	?	0	?	0
O=C(N/N=C/c1cccn1-c1ccc(O)cc1)c1cccc2ccccc12	0	0	0	0	0	-
Cc1cc(C)c2c(N)c(C(=O)Nc3c(C)n(C)n(-c4ccccc4)c3=O)sc2n1	0	0	0	0	0	0
Cc1cccc(C)c1NC(=O)C(c1ccc(C#N)cc1)n1c(=O)c(-c2ccco2)nc2ccccc21 (stereo unspecified)	0	-53	0	0	0	0
Cn1c(O)c(C2=c3ccccc3=NC2=O)[nH]c1=S	0	0	?	0	0	-
O=C(CN1CCN(c2ccccc2F)CC1)NCc1ccccc1	0	0	0	0	0	0
O=C(Nc1nnc(SCc2ccc(Cl)cc2)s1)c1ccco1	0	-56.5	0	0	0	0
Cc1c(Cl)cccc1NC(=O)Cn1nnc(C(=O)NCc2cccs2)c1N	0	?	0	0	0	0
O=C(Nc1ccccn1)c1sc2cc([N+](=O)[O-])ccc2c1Cl	0	-51.8	0	0	-	0
COC(=O)Cn1c2nc3ccccc3nc2c2cccc(C)c21	0	0	0	0	0	-
CC(=O)Oc1ccc(C(=O)Nc2cccc(C(=O)c3ccc(C)c(C)c3)c2)cc1	0	-57.3	0	0	-	0
